Experimental data: PubChem BioAssay (NCATS)
“And” between values parts separate entries of the source, which are not always exact repeats. Equal entries are not always repeated. Results filed as inconclusive are left out. Values without a mark were called inactive. The source made the active and inactive calls. The call rests on the fitted dose curve; in most records, active means well fitted curve in the direction sought with a large enough effect; inconclusive means small, poorly fitted or top-dose-only effect, or another doubt; inactive means no such curve, though single readings can be large; an effect the other way counts as inactive or inconclusive.

How the values were obtained:
[1] = biological target: Cellular tumor antigen p53 (Homo sapiens) (UniProt P04637); assay: Primary qHTS for small molecule compounds that upregulate eGFP-tagged delta133p53alpha (in N-terminal) cells. (AID 2060322); details: NCI-H358 eGFP-delta133p53alpha fluorescence, 24 h; activation: hits give high values; further: nearly all actives have a fitted effect of over 75% in size; further: potency means the concentration at half of the fitted maximal effect;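 on activation: cells pre-induced with doxycycline then dosed without doxycycline; 0% = DMSO vehicle and 100% = reference activator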
Procedure, shortened: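 NCI-H358 cells pre-induced 24 h with 10 ng/ml doxycycline for eGFP-delta133p53alpha, plated dox-free and exposed 24 h at 37C to titrated compounds. Fixed, Hoechst-stained; gated GFP peak intensity by laser scanning cytometry, normalized to DMSO (0%) and 57.5 uM 5-azacytidine (100%).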

[2] = biological target: Aldehyde dehydrogenase, mitochondrial (Homo sapiens) (UniProt P05091); assay: qHTS for Inhibitors of the Aldehyde Dehydrogenase Family (ALDH2) Primary screen (AID 2061308); details: ALDH2 enzyme inhibition qHTS, 1536-well; series mostly up to 56 µM;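 further: plate controls were vehicle for no effect and reference inhibitor for full effect; nearly all actives have a fitted effect of over 55% in size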
[3] = biological target: Retinaldehyde dehydrogenase 3 (Homo sapiens) (UniProt P47895); assay: qHTS for Inhibitors of the Aldehyde Dehydrogenase Family (ALDH1A3) Primary screen (AID 2061315); details: ALDH inhibition qHTS; series mostly up to 56 µM;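 further: plate controls were DMSO vehicle for no effect and reference inhibitor for full effect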
[4] = BET inhibitor-based combinations targeting novel dependencies in MECOM-rearranged (r) AML: SET-2 cell line (AID 2202231); details: SET-2 AML cells viability, CellTiter-Glo luminescence, 48 h; viability: hits give low values, concentration not given here; further: nearly all actives have a fitted effect of over 35% in size; further: potency means the concentration at half of the fitted maximal effect;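 on viability: plate controls were DMSO treated cells for no effect and wells without cells for full effect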
Procedure, shortened: (§1)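 A 48 hr incubation preceded viability reading by CellTiter-Glo, with 15 min room-temperature development. Dose series had 11 points; normalization used DMSO and empty wells; AUC was computed and mean-centered per line as Z-AUC.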

[5] = BET inhibitor-based combinations targeting novel dependencies in MECOM-rearranged (r) AML: OCI-AML3 cell line (AID 2202232); details: CellTiter-Glo luminescence, 48 h; Potency: OCI-AML3 viability; series mostly up to 46 µM; further: nearly all actives have a fitted effect of over 35% in size; further: potency means the concentration at half of the fitted maximal effect
Procedure, shortened: as §1

[6] = BET inhibitor-based combinations targeting novel dependencies in MECOM-rearranged (r) AML: MV-4-11 cell line (AID 2202233); details: MV-4-11 AML viability, CellTiter-Glo luminescence, 48 h; series mostly up to 46 µM; further: potency means the concentration at half of the fitted maximal effect; nearly all actives have a fitted effect of over 45% in size
Procedure, shortened: (§2)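 Each compound is tested in an 11-point concentration series against 500 seeded cells/well for 48 hr. The luminescent viability signal is normalized to DMSO and blank wells, then reduced to AUC and a cell-line-centred Z-AUC.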

[7] = BET inhibitor-based combinations targeting novel dependencies in MECOM-rearranged (r) AML: UCSD-AML1 cell line (AID 2202235); details: UCSD-AML1 AML cells viability, CellTiter-Glo, 48 h; series mostly up to 46 µM; further: nearly all actives have a fitted effect of over 40% in size; further: potency means the concentration at half of the fitted maximal effect
Procedure, shortened: as §2

[8] = BET inhibitor-based combinations targeting novel dependencies in MECOM-rearranged (r) AML: AML-191 cell line (AID 2202236; further: nearly all actives have a fitted effect of over 35% in size; further: potency means the concentration at half of the fitted maximal effect); details: AML-191 viability, CellTiter-Glo luminescence, 48 h; series mostly up to 46 µM
Procedure, shortened: as §1

[9] = BET inhibitor-based combinations targeting novel dependencies in MECOM-rearranged (r) AML: AML-194 cell line (AID 2202237; further: nearly all actives have a fitted effect of over 40% in size; further: potency means the concentration at half of the fitted maximal effect); details: AML-194 (MECOM-r AML) viability, CellTiter-Glo, 48 h; series mostly up to 46 µM
Procedure, shortened: as §1

[10] = BET inhibitor-based combinations targeting novel dependencies in MECOM-rearranged (r) AML: HNT-34 cell line (AID 2202234); details: HNT-34 AML viability, CellTiter-Glo luminescence, 48 h; series mostly up to 46 µM; further: nearly all actives have a fitted effect of over 35% in size; further: potency means the concentration at half of the fitted maximal effect
Procedure, shortened: as §2

Cellular tumor antigen p53 (Homo sapiens), sequence (P04637 whole entry, looked up): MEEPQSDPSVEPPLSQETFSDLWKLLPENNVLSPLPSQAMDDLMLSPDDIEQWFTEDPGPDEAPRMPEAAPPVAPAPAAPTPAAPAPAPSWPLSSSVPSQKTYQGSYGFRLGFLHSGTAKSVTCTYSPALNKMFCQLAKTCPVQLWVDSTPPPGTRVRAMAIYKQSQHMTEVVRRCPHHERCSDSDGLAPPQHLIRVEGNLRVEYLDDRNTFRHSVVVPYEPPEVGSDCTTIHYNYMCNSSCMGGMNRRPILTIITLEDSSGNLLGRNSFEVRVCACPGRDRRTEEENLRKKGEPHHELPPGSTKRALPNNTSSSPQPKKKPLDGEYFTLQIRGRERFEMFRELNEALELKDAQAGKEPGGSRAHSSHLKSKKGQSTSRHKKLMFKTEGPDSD

Question: Which Potency [1] does the source give for `Cc1cc(Nc2cc(N3CCN(C)CC3)nc(/C=C/c3ccccc3)n2)n[nH]1` here?
Answer: 30.1 µM (active)

Question: What about the Potency [2] of the same molecule?
Answer: inactive

Question: What about the Potency [3] of the same molecule?
Answer: inactive

Question: And the Potency [4]?
Answer: 13.2 µM (active)

Question: And the Potency [5]?
Answer: 8.33 µM (active)

Question: And the Potency [6]?
Answer: 0.132 µM (active)

Question: What about the Potency [7] of the same molecule?
Answer: 2.95 µM (active)

Question: And the Potency [8]?
Answer: 2.09 µM (active)

Question: And the Potency [9]?
Answer: 1.18 µM (active)

Question: Which activation [1] does the source give for `c1ccc2c(Oc3nc(Nc4ccc(N5CCOCC5)cc4)c4ncn(C5CCCCC5)c4n3)cccc2c1` here?
Answer: 9.2% and -7.64%

Question: What about the Potency [2] of the same molecule?
Answer: inactive

Question: And the Potency [3]?
Answer: inactive

Question: What about the viability [4] of the same molecule?
Answer: 101%

Question: And the Potency [5]?
Answer: inactive

Question: What about the Potency [6] of the same molecule?
Answer: 7.42 µM (active)

Question: And the Potency [7]?
Answer: inactive

Question: And the Potency [8]?
Answer: inactive

Question: Which Potency [1] does the source give for `Cn1cc(-c2ccc(S(=O)(=O)n3ccc(/C=C/C(=O)Nc4ccccc4N)c3)cc2)cn1` here?
Answer: 19 µM (active)

Question: And the Potency [2]?
Answer: inactive

Question: What about the Potency [3] of the same molecule?
Answer: inactive

Question: And the Potency [4]?
Answer: 1.86 µM (active)

Question: And the Potency [5]?
Answer: 1.18 µM (active)

Question: What about the Potency [6] of the same molecule?
Answer: 1.18 µM (active)

Question: What about the Potency [10] of the same molecule?
Answer: 1.05 µM (active)

Question: And the Potency [7]?
Answer: 1.18 µM (active)

Question: And the Potency [9]?
Answer: 1.05 µM (active)

Question: Which results are given for `CN1CCN(c2ccc(OC(F)(F)F)c(Nc3ncc4c(n3)-c3c(c(C(N)=O)nn3CCO)CC4)c2)CC1`?
Answer: activation [1]: 85.7%; Potency [2]: inactive; Potency [3]: inactive; Potency [4]: 0.186 µM (active); Potency [5]: 0.059 µM (active); Potency [6]: 0.0934 µM (active); Potency [7]: 0.118 µM (active); Potency [8]: 0.132 µM (active)

Question: With `C=C1C(=O)[C@@]23C(CC[C@@H]1[C@H]2O)[C@@]12CO[C@]3(O)[C@@H](O)[C@@H]1C(C)(C)CC[C@@H]2O` (stereo partly specified) as the molecule, how does the Potency [1] read?
Answer: 27.3 µM (active)

Question: And the Potency [2]?
Answer: inactive

Question: And the Potency [3]?
Answer: inactive

Question: What about the Potency [4] of the same molecule?
Answer: 9.34 µM (active)

Question: And the Potency [5]?
Answer: 3.32 µM (active)

Question: And the Potency [6]?
Answer: 2.63 µM (active)

Question: What about the Potency [10] of the same molecule?
Answer: 2.35 µM (active)

Question: And the Potency [8]?
Answer: 8.33 µM (active)

Question: What about the Potency [9] of the same molecule?
Answer: 11.8 µM (active)

Question: Which results are given for `Cc1ccc(C(=O)Nc2ccc(Oc3cc4cnn(C)c4cc3-c3cn[nH]c3)c(F)c2)c(=O)n1-c1ccc(F)cc1`?
Answer: Potency [1]: 15.1 µM (active); Potency [2]: inactive; Potency [3]: inactive; Potency [4]: 11.8 µM (active); Potency [5]: 5.25 µM (active); Potency [6]: 0.0053 µM (active); Potency [7]: 5.25 µM (active); Potency [8]: 6.61 µM (active)

Question: Which Potency [1] does the source give for `COc1cc(Nc2c(C#N)cnc3cc(OCCCN4CCN(C)CC4)c(OC)cc23)c(Cl)cc1Cl` here?
Answer: 30.9 µM (active) and 23.9 µM (active)

Question: And the Potency [2]?
Answer: inactive

Question: What about the Potency [3] of the same molecule?
Answer: inactive

Question: And the Potency [4]?
Answer: 16.6 µM (active)

Question: And the Potency [5]?
Answer: 6.61 µM (active)

Question: What about the Potency [6] of the same molecule?
Answer: 3.32 µM (active)

Question: What about the Potency [10] of the same molecule?
Answer: 0.59 µM (active)

Question: And the Potency [7]?
Answer: 8.33 µM (active)

Question: What about the Potency [9] of the same molecule?
Answer: 7.42 µM (active)

Question: For `COc1cc2c(Oc3ccc(NC(=O)C4(C(=O)Nc5ccc(F)cc5)CC4)cc3F)ccnc2cc1OCCCN1CCOCC1`, which Potency [1] is on record?
Answer: 7.57 µM (active)

Question: And the Potency [2]?
Answer: inactive

Question: And the Potency [3]?
Answer: inactive

Question: And the Potency [4]?
Answer: 23.5 µM (active)

Question: What about the Potency [5] of the same molecule?
Answer: 11.8 µM (active)

Question: And the Potency [6]?
Answer: 0.0074 µM (active)

Question: And the Potency [10]?
Answer: 0.833 µM (active)

Question: What about the Potency [9] of the same molecule?
Answer: 0.59 µM (active)

Question: For `CCc1c2c(nc3ccc(O)cc13)-c1cc3c(c(=O)n1C2)COC(=O)[C@]3(O)CC`, which Potency [1] is on record?
Answer: 1.51 µM (active)

Question: And the Potency [2]?
Answer: inactive

Question: And the Potency [3]?
Answer: inactive

Question: What about the Potency [4] of the same molecule?
Answer: 0.0166 µM (active)

Question: And the Potency [5]?
Answer: 0.0093 µM (active)

Question: And the Potency [6]?
Answer: 0.0093 µM (active)

Question: And the Potency [7]?
Answer: 0.0083 µM (active)

Question: And the Potency [8]?
Answer: 0.0093 µM (active)

Question: What about the Potency [9] of the same molecule?
Answer: 0.0118 µM (active)

Question: Which activation [1] does the source give for `Cc1ccc(S(=O)(=O)Cc2nc(-c3ccc(C(=O)NCc4cccnc4)cc3)oc2C)cc1` here?
Answer: 26.3%

Question: What about the Potency [2] of the same molecule?
Answer: inactive

Question: What about the Potency [3] of the same molecule?
Answer: inactive

Question: And the Potency [4]?
Answer: 18.6 µM (active)

Question: And the Potency [5]?
Answer: 0.0118 µM (active)

Question: What about the Potency [6] of the same molecule?
Answer: 0.132 µM (active)

Question: What about the Potency [10] of the same molecule?
Answer: 0.0263 µM (active)

Question: And the Potency [8]?
Answer: 0.0235 µM (active)

Question: Which results are given for `CC[C@@H]1C(=O)N(C)c2cnc(Nc3ccc(C(=O)NC4CCC(N5CCN(CC6CC6)CC5)CC4)cc3OC)nc2N1C(C)C` (stereo partly specified)?
Answer: activation [1]: -21.7%; Potency [2]: inactive; Potency [3]: inactive; Potency [4]: 0.148 µM (active); Potency [5]: 0.059 µM (active); Potency [6]: 0.118 µM (active); Potency [7]: 0.166 µM (active); Potency [8]: 0.166 µM (active); Potency [9]: 0.0934 µM (active)

Question: For `CC1=C(CO)C(=O)O[C@@H]([C@@H](C)[C@H]2CC[C@H]3[C@@H]4C[C@H]5O[C@]56[C@@H](O)C=CC(=O)[C@]6(C)[C@H]4CC[C@]23C)C1`, which Potency [1] is on record?
Answer: 1.47 µM (active)

Question: And the Potency [2]?
Answer: inactive

Question: And the Potency [3]?
Answer: inactive

Question: What about the Potency [4] of the same molecule?
Answer: 0.59 µM (active)

Question: What about the Potency [5] of the same molecule?
Answer: 0.742 µM (active)

Question: And the Potency [6]?
Answer: 0.662 µM (active)

Question: And the Potency [10]?
Answer: 0.118 µM (active)

Question: What about the Potency [7] of the same molecule?
Answer: 0.417 µM (active)

Question: And the Potency [9]?
Answer: 0.372 µM (active)

Question: What does the source list for `FC(F)(F)c1ccc(/C=C/c2nc(COc3ccc(CCCCn4ccnn4)cc3)co2)cc1`?
Answer: activation [1]: 18.8%; Potency [2]: inactive; Potency [3]: inactive; Potency [4]: 0.0742 µM (active); Potency [5]: 0.372 µM (active); Potency [6]: 0.0295 µM (active); Potency [10]: inactive; Potency [7]: inactive; Potency [9]: inactive

Question: For `CNc1nccc(-c2cccnc2Oc2cc(C(=O)Nc3cccc(C(F)(F)F)c3)ccc2C)n1`, which activation [1] is on record?
Answer: -0.576%

Question: And the Potency [2]?
Answer: inactive

Question: What about the Potency [3] of the same molecule?
Answer: inactive

Question: What about the Potency [4] of the same molecule?
Answer: 16.6 µM (active)

Question: What about the Potency [5] of the same molecule?
Answer: 2.35 µM (active)

Question: What about the Potency [6] of the same molecule?
Answer: 2.95 µM (active)

Question: And the Potency [7]?
Answer: 6.61 µM (active)

Question: And the Potency [8]?
Answer: 6.61 µM (active)

Question: And the Potency [9]?
Answer: 6.61 µM (active)
